# Test results published in PubChem BioAssay AID720706 (Broad Institute, 2013).
# Out of some 350,000 compounds screened, about 5,500 (1.6%) were called active.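 The calls were made as follows: active = significant combined selectivity score with lowered wild-type GFP, culture density cut under 30%, mutant RFP and density less affected; inactive = any of these conditions unmet.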 Many of the other results were omitted from the sample, so actives are more common in it than they were.
# Test: GFP drop in mixed WT/humanized-ribosome E. coli culture – GFP/RFP fluorescence, OD600, single point, bacterial rRNA inhibitor project, primary screen (AID 720706)
# Settings: E. coli WT GFP vs humanized-ribosome RFP mutants, 24 h; GFP signal change (wild-type ribosome): stronger effect = lower value, DMSO median 0, no signal -100; OD600 change: measured here: OD600 growth, DMSO median 0, no signal -100; RFP signal change: measured here: RFP humanized mutant strains, DMSO median 0, no signal -100, concentration not given here
Compound,GFP signal change (wild-type ribosome),OD600 change [%],RFP signal change [%]
CCC(=O)Nc1ccc2c(c1)nc(CCN1CCN(c3ccccn3)CC1)n2C,4.56% (inactive),7.29,1.64
C=CCOc1ccc(/C=C2\SC(=S)N(CCC(=O)O)C2=O)cc1,-32.4% (active),-18.9,-4.79
CSCC[C@H](NC(=O)N1CCn2c1nc1ccccc12)C(=O)NC1CCCCC1,-28.5% (active),-22.6,-0.555
CC=Cc1ccc2n(c1=O)C[C@@H]1[C@@H](CO)[C@H](C(=O)N(C)C)N(CC3CCOCC3)[C@H]21 (mixture of isomers),2.33% (inactive),-5.67,0.865
CCOC(=O)c1sc(/N=C/C2=C(O)CC(C)(C)CC2=O)c(C(=O)OCC)c1C,-22.9% (active),-5.5,-2.5
C[C@H](NC(=O)[C@H]1N[C@H]2c3ccc(-c4ccc(C(=O)N(C)C)cc4)c(=O)n3C[C@H]2[C@@H]1CO)c1ccccc1,1.87% (inactive),7.26,-1.73
COC(=O)C1=C(C)N(Cc2cccc(C(F)(F)F)c2)C(=NCc2ccccc2)NC1c1ccc(Cl)cc1 (stereo not drawn),-51.5% (inactive),-79.1,-15.9
COc1ccc2c3c(n(C)c2c1)[C@@H](CO)N(C(=O)Nc1ccccc1F)CC31CCN(C(=O)c2ccccc2F)CC1,-2.62% (inactive),-3.48,-0.298
CO[C@@H]1CN(C)C(=O)c2ccc(NC(=O)NC(C)C)cc2OC[C@@H](C)N(C)C[C@H]1C,2.58% (inactive),9.18,2.18
COc1ccc(S(=O)(=O)Nc2ccc3c(c2)C(=O)N(C)C[C@@H](OC)[C@H](C)CN(C(=O)NC(C)C)[C@H](C)CO3)cc1,2.15% (inactive),-6.48,0.485
CCN(CC)C(=O)c1sc2nc(-c3ccccc3)ccc2c1N,-15.6% (active),-3.66,4.88
Cc1ccc(-n2c(C)cc(C(=O)CN3C(=O)C(=O)N(C4CCCC4)C3=O)c2C)cc1,-12.3% (inactive),-20.5,24
CC(C)(C)c1ccc(S(=O)(=O)NCC2CCN(C(=O)C(=O)c3cc4ccccc4o3)CC2)cc1,-0.31% (inactive),0.126,0.99
COc1cccc(Cn2cc(/C=N/NC(=O)c3cc(O)cc(O)c3)c3ccccc32)c1,-27.3% (active),-17.9,2.51
CC1(C(=O)NS(=O)(=O)c2ccc3ccccc3c2)CCN1C(=O)C1(c2ccc(Cl)cc2)CCC1 (stereo not drawn),-33.2% (inactive),-59.6,-12.6
CN1[C@@H]2c3ccc(-c4ccc(F)cc4)c(=O)n3C[C@H]1[C@H](CO)[C@H]2C(=O)NC1CCC1,0.894% (inactive),-1.58,-1.53
Cc1nc2ccc(NC(=O)c3cccc(S(=O)(=O)N4CCOCC4)c3)cc2s1,-8.91% (inactive),-4.27,-0.693
Cc1ccc2sc(NNC(=O)c3ccc4c(c3)OCCO4)nc2c1C,-7.09% (inactive),-13.5,7.46
CC1CCN(c2c(NCc3ccc(C(=O)NCc4ccccc4)cc3)c(=O)c2=O)CC1,-2.23% (inactive),0.92,2.65
COc1ccccc1CNC(=O)C[C@@H]1C[C@H]2c3cc(NC(=O)CN(C)C)ccc3O[C@H]2[C@@H](CO)O1,0.305% (inactive),-4.08,-3.75
CC(NC(=O)c1ccco1)c1ccc2c(c1)OCO2 (stereo not drawn),-0.41% (inactive),4.91,-2.06

Compound,GFP signal change (wild-type ribosome),OD600 change [%],RFP signal change [%]
COc1ccc(C2=CN(Cc3ccccc3)C(c3ccc(OC)cc3)CC2=O)cc1 (stereo not drawn),-23.8% (inactive),-12.9,3.14
CC(=O)Nc1ccc(NC(=O)C2CCCN(S(=O)(=O)c3ccc(Cl)cc3)C2)cc1 (stereo not drawn),6.79% (inactive),9.12,-1.21
C=CCNC(=O)c1ccccc1NC(=O)c1ccc(Cl)c(S(=O)(=O)Nc2cccc(C)c2C)c1,-40% (active),-4.93,9.21
C[C@H]1CCCCO[C@@H](CN(C)C(=O)Nc2cccc3ccccc23)[C@@H](C)CN([C@@H](C)CO)C(=O)c2cc(NS(=O)(=O)c3cn(C)cn3)ccc2O1,0.08% (inactive),-14.1,8.18
C[C@H](CO)N1C[C@H](C)[C@H](CN(C)Cc2ccc(C(=O)Nc3ccccc3N)cc2)Oc2ccc(NS(C)(=O)=O)cc2C1=O,5.88% (inactive),6.32,0.92
O=C(Nc1nnc(SCc2c(Cl)cccc2Cl)s1)c1cccc([N+](=O)[O-])c1,1.43% (inactive),-3.04,-1.26
Cc1c(C(=O)NCCN2CCOCC2)sc2nc(-c3ccc(F)cc3)cn12,-16.9% (active),-2.55,3.25
N#CC1=C(N)Oc2n[nH]c(CSc3ccccc3)c2C12C(=O)Nc1ccccc12 (stereo not drawn),-4.64% (inactive),-0.706,2.2
CC(C)NC(=O)Nc1cccc2c1O[C@H](CN(C)Cc1ccccc1)[C@H](C)CN([C@H](C)CO)C2=O,3.96% (inactive),10.7,-0.787
COc1ccc(C2=NN(C(=O)c3ccccc3C(=O)O)C(c3ccccc3O)C2)cc1 (stereo not drawn),-9.01% (inactive),-19.6,-2.39
C[C@@H]1CN([C@H](C)CO)C(=O)c2cc(NC(=O)CCN3CCOCC3)ccc2O[C@H]1CN(C)Cc1ccc(Oc2ccccc2)cc1,-0.524% (inactive),2.21,-0.41
O=C(Nc1ccccc1)Oc1cccc2cccnc12,7.63% (inactive),14.2,1.55
COc1ccc(C2=NN(C(=O)c3cccnc3)C(c3ccccc3)C2)cc1 (stereo not drawn),-23.4% (active),3.3,3.54
O=C(NNC(=O)C1C2CCC(C2)C1C(=O)O)c1ccc(Cl)cc1 (stereo not drawn),1.61% (inactive),3.63,-0.52
C[C@@H]1CN([C@H](C)CO)C(=O)c2cc(NS(C)(=O)=O)ccc2O[C@H]1CN(C)C(=O)Nc1cccc2ccccc12,2.55% (inactive),10.8,2.43
CCOC(=O)C1(C)NC(c2ccco2)C2C(=O)N(c3ccccc3)C(=O)C21 (stereo not drawn),7.82% (inactive),18.6,3.41
COc1ccccc1C#Cc1ccc2c(c1)O[C@@H](CN(C)Cc1cncnc1)[C@H](C)CN([C@@H](C)CO)S2(=O)=O,-12.1% (inactive),-13.6,10
CCCNC(=O)c1cc2c(c(-c3cccc(-c4ccc(F)cc4)c3)n1)[C@@H](CCO)N([S@](=O)C(C)(C)C)C2,-7.84% (inactive),-6.59,26.4
CN(C)CCN(C(=O)C1=COCCO1)c1nc2ccc(Cl)cc2s1,2.56% (inactive),-1.62,-1.96
Nc1ccccc1Sc1ccc(C(F)(F)F)cc1[N+](=O)[O-],-36.7% (active),-4.9,-9.75
